Assay outcomes: PubChem, NMMLSC
LAP4 TOR yeast = alters LAP4-GFP fluorescence in TOR pathway yeast screen; GFP response vs DMSO, % at 10 µM; S. cerevisiae LAP4-GFP multiplex, flow cytometry GFP, 3 h; median GFP as percent of DMSO wells; AID 2023; 320,000 tested, 0.34% active;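 active = GFP response vs DMSO above a set limit, about the screen mean plus 3 SD, cut at about 150% in these data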
MEP2 TOR yeast = alters MEP2-GFP fluorescence in TOR pathway yeast screen; S. cerevisiae MEP2-GFP strain, flow cytometry GFP, 3 h; 100% = DMSO control level; GFP response vs DMSO, % at 10 µM; 330,000 tested, 0.51% active; AID 2016;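 active = GFP response versus DMSO above a set limit, roughly screen mean plus 3 SD, cut at about 180% in these data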;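 also: median GFP fluorescence of the barcode-gated MEP2-GFP cells per well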
RPL19A TOR yeast = alters RPL19A-GFP fluorescence in TOR pathway yeast screen; AID 2025; S. cerevisiae RPL19A-GFP strain, flow cytometry, 3 h; hits give low values; percent response vs DMSO, % at 10 µM; 330,000 tested, 0.3% active;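 active = percent response vs DMSO below 50%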;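 also: median channel GFP fluorescence of the barcoded RPL19A-GFP strain; ratio of sample median GFP to plate DMSO average so 100% = DMSO; lower means less RPL19A-GFP as with rapamycin TOR inhibition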
CIT2 TOR yeast = yeast TOR pathway CIT2-GFP modulation; GFP response vs DMSO, % at 10 µM; S. cerevisiae CIT2-GFP strain, flow cytometry, 3 h; 100 means same as DMSO wells; 320,000 tested, 0.065% active;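 active = GFP response relative to DMSO above a set limit, near the screen mean plus 3 SD, cut at about 150% in these data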;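 also: ratio of well median GFP fluorescence to mean of DMSO wells on the plate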
AGP1 TOR yeast = yeast TOR pathway AGP1-GFP modulation. S. cerevisiae AGP1-GFP multiplex flow cytometry, 3 h; GFP as percent of DMSO wells. GFP response vs DMSO, % at 10 µM. 320,000 tested, 0.02% active. AID 2066;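 active = GFP response relative to DMSO above a set limit, near screen average plus 3 SD, cut at about 150% in these data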;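 also: median GFP channel fluorescence of the gated AGP1 strain per well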
LAP4-GFP pick2 = yeast LAP4-GFP modulation, second cherry pick | shares compounds with LAP4 TOR yeast | S. cerevisiae LAP4-GFP strain, flow cytometry GFP, 3 h | GFP response vs DMSO, % at 10 µM | 590 tested, 20% active | AID 2621;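 active = GFP signal as percent of the solvent control above about 150%, meaning raised reporter expression, limit read from the data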;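 also: ratio of well median GFP fluorescence to plate DMSO mean so 100% = DMSO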
MEP2 cherry2 = reconfirmed MEP2-GFP TOR pathway modulator in yeast; shares compounds with LAP4 TOR yeast; S. cerevisiae MEP2-GFP strain, flow cytometry GFP, 3 h; GFP response vs DMSO, % at 10 µM; 590 tested, 10% active; AID 2622;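 active = GFP signal above 150% of the solvent control wells, that is a rise of more than half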;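 also: median channel GFP fluorescence of all gated yeast cells per well; ratio of median GFP to plate DMSO average so 100% = DMSO level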
RPL19A-GFP pick2 = second confirmation of modulators of TOR reporter RPL19A-GFP in yeast. shares compounds with LAP4 TOR yeast. S. cerevisiae RPL19A-GFP strain, flow cytometry GFP, 3 h; hits give low values; 100% means same as DMSO wells. GFP response vs DMSO, % at 10 µM. 590 tested, 3% active. AID 2623;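 active = under 65% GFP response relative to DMSO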;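 also: median GFP channel fluorescence per well over the all cells gate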
CIT2 GFP CP2 = reconfirmed modulator of CIT2-GFP TOR reporter in yeast. GFP response vs DMSO, % at 10 µM. shares compounds with LAP4 TOR yeast. 590 tested, 8% active. S. cerevisiae CIT2-GFP strain, flow cytometry GFP, 3 h; DMSO control wells read 100%;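 active = GFP response vs DMSO above about 150%, limit read from the data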;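 also: median green fluorescence per well over all gated yeast cells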
AGP1-GFP pick2 = second confirmation of modulators of TOR reporter AGP1-GFP in yeast | shares compounds with LAP4 TOR yeast | S. cerevisiae AGP1-GFP strain, flow cytometry GFP, 3 h | percent response vs DMSO, % at 10 µM | 590 tested, under 10 active | AID 2643;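 active = over 150 percent of DMSO response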;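 also: median GFP channel fluorescence over all cells without mother daughter split; sample median GFP divided by mean DMSO control so 100% equals DMSO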
Yeast autofluor = compound is autofluorescent in yeast s288c cells | AID 2757 | fluorescence change (kMESF span) at 33 µM | shares compounds with LAP4 TOR yeast | S. cerevisiae s288c, 520 nm autofluorescence, flow cytometry, 3 h; hits give high values; zero means same as solvent-only cells | 610 tested, under 10 active;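 active = fluorescence span over the dose series, or activity score, above about 33, limit read from the data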
Yeast autofl DR = TOR screen hit shows autofluorescence in yeast s288c; shares compounds with LAP4 TOR yeast; S. cerevisiae s288c parental, compound autofluorescence, flow cytometry, 3 h; fluorescence change (span) at 33 µM; 110 tested, under 10 active; AID 488829;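 active = fluorescence change span, or the activity score built from it, above 25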
TORC1 bypass gr = stops wildtype yeast growth while TORC1 bypass cells still grow | growth rating (0-3) at 30 µM | AID 504456 | S. cerevisiae BY4741 spot growth rating, 48-72 h; hits give low values | shares compounds with LAP4 TOR yeast | 120 tested, under 10 active;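 active = growth rating at most 1 for wild type yeast while the TORC1 bypass strain still grows fully, rated 3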
* marks the source's active call; other numbers are inactive results; . = not tested or not shown. Only some compounds are listed: those with a hit (about 0.92% of all), similar ones and a draw of the others.

SMILES	LAP4 TOR yeast	MEP2 TOR yeast	RPL19A TOR yeast	CIT2 TOR yeast	AGP1 TOR yeast	LAP4-GFP pick2	MEP2 cherry2	RPL19A-GFP pick2	CIT2 GFP CP2	AGP1-GFP pick2	Yeast autofluor	others
CC1Sc2ccc(S(=O)(=O)CCC(=O)NC3CCCCC3C)cc2NC1=O (stereo not given)	99	109	98	101	100	.	.	.	.	.	.
O=C(/C=C/c1ccc(F)cc1)NC(=S)NNC(=O)c1cnccn1	261*	122	83	87	75	.	.	.	.	.	1.4
O=C(Nc1cccc(F)c1)N1CCCC(CNS(=O)(=O)Cc2ccccc2)C1 (stereo not given)	88	102	101	90	93	.	.	.	.	.	.
O=C(N[C@@H](Cc1ccccc1)C(=O)CCl)OCc1ccccc1	151*	88	100	61	77	140	103	96	90	96	.
CCOC(=O)N1CCN(c2ccnc3cc(Cl)ccc23)CC1	94	100	104	105	104	.	.	.	.	.	.
COc1ccc(N(CC(=O)N2CCC(Cc3ccccc3)CC2)S(C)(=O)=O)cc1	98	96	98	95	100	.	.	.	.	.	.
Cc1cc(OC2CCCCC2)nc(NCc2ccccc2)n1	109	104	100	100	100	.	.	.	.	.	.
CCOC(=O)c1c(C)oc2c1c(C(c1cccnc1)N1CCOCC1)c(O)c1ccccc12 (stereo not given)	160*	85	80	72	77	.	.	.	.	.	2.1	Yeast autofl DR=1.1;TORC1 bypass gr=3
O=C1Nc2ccccc2/C1=C\C(=O)c1ccccc1	226*	91	80	80	85	.	.	.	.	.	0.4
Cc1noc(NS(=O)(=O)c2ccc(NC(=O)NC(C)(C(F)(F)F)C(F)(F)F)cc2)c1C	92	107	106	96	101	.	.	.	.	.	.
CC(C)(C)NC(=O)[C@@H]1C[C@@H]2CCCC[C@@H]2CN1C[C@@H](O)[C@H](Cc1ccccc1)NC(=O)[C@H](CC(N)=O)NC(=O)c1ccc2ccccc2n1	96	96	100	79	82	107	114	96	113	101	.
CCc1ccc(OCCSc2nc3ccccc3n2CC(=O)O)cc1	83	101	103	102	98	.	.	.	.	.	.
COc1ccc(C(=O)NC(=S)NNC(=O)c2cnccn2)cc1	241*	111	105	90	87	.	.	.	.	.	1	Yeast autofl DR=0.49;TORC1 bypass gr=3
On1ccccc1=S	260*	111	97	100	99	181*	118	95	139	95	0.1
Cn1nc(C(=O)OCC(=O)Nc2sccc2C(N)=O)c2ccccc2c1=O	97	105	100	98	98	.	.	.	.	.	.
COc1ccc2c(c1)CC/C(=C/c1cc(OC)c(OC)c(OC)c1)C2=O	111	107	103	93	111	.	.	.	.	.	.
COc1ccc(N2C(=O)C(Cl)=C(Oc3cccc(OC)c3)C2=O)cc1	198*	83	71	102	75	.	.	.	.	.	1.1
CCOC(=O)CC(NC(=O)c1ccc(C)cc1)c1ccc(OC)cc1 (stereo not given)	100	98	102	91	104	.	.	.	.	.	.
CSc1nc(Cc2ccc(Cl)cc2)nc2ccccc12	161*	98	78	83	101	100	105	100	104	97	.
Cc1ccc(S(=O)(=O)NC(=O)Nc2ccc(OC(F)F)cc2)cc1	110	101	100	101	103	.	.	.	.	.	.
CCOc1ccc2nc(SCC(=O)NCc3ccc(S(N)(=O)=O)cc3)[nH]c2c1	98	103	104	106	104	.	.	.	.	.	.
COc1ccc(OC)c(S(=O)(=O)N2CCC(C(=O)NC3CCCCCC3)CC2)c1	96	103	109	100	98	.	.	.	.	.	.
C/C(=N\NC(=O)c1cccc(Br)c1)c1ccccn1	169*	113	111	96	87	.	.	.	.	.	0.91	Yeast autofl DR=0.16;TORC1 bypass gr=3
Cc1cc([N+](=O)[O-])ccc1NC(=O)Nc1ccc(F)cc1F	171*	109	59	71	52	101	102	96	100	97	.
CC(=O)Oc1cccc(N2C(=O)c3cccc4c([N+](=O)[O-])ccc(c34)C2=O)c1	178*	227*	112	133	79	177*	281*	114	225*	111	6.1
SMILES	LAP4 TOR yeast	MEP2 TOR yeast	RPL19A TOR yeast	CIT2 TOR yeast	AGP1 TOR yeast	LAP4-GFP pick2	MEP2 cherry2	RPL19A-GFP pick2	CIT2 GFP CP2	AGP1-GFP pick2	Yeast autofluor	others
Cc1cc(C)c(C)c(S(=O)(=O)ON2C(=O)c3ccccc3C2=O)c1C	248*	92	99	82	69	.	.	.	.	.	0.81
COCCNc1nc(N)c([N+](=O)[O-])c(NCC2CCCO2)n1 (stereo not given)	93	96	99	99	98	.	.	.	.	.	.
COc1cc(Oc2ccccc2)nc(N)n1	97	94	99	103	102	.	.	.	.	.	.
Oc1cc(-c2ccncc2)cc2cccnc12	117	106	101	95	107	.	.	.	.	.	.
Cn1nc(CC(=O)Nc2ncc(Br)s2)c2ccccc2c1=O	92	158	64	99	26	96	103	100	106	99	.
Cc1ccccc1NC(=O)C(NC1CCCCC1)C(C)C (stereo not given)	93	149	56	93	74	102	103	98	99	104	.
Oc1ccc2ccccc2c1/C=N/Nc1nnc(-c2ncc[nH]2)c2ccccc12	277*	194*	92	111	72	.	.	.	.	.	40*
Cc1cc(C)nc(SCC(=O)NCC2COc3ccccc3O2)n1 (stereo not given)	102	102	102	94	104	.	.	.	.	.	.
CC1CCCC(NC(=O)CN(C)CC(=O)Nc2cccc(F)c2)C1C (stereo not given)	172*	155	80	127	134	99	100	100	97	99	.
O=C(O)c1ccc(Cl)cc1Nc1nc2cc(Cl)ccc2o1	109	102	106	104	105	.	.	.	.	.	.
COc1ccc(CNC(=O)CN(C(=O)CCC(=O)Nc2ccccn2)c2cccc(C)c2C)cc1	111	110	103	103	112	.	.	.	.	.	.
